Screens: PubChem BioAssay, several laboratories
GC-B act – GC-B (human) receptor activation; HEK293-GC-B cells, CNP EC30, cGMP TR-FRET; 0% at EC30 CNP, 100% saturating CNP; activation, % at 10 µM; 370,000 tested, 0.11% active; AID 1920062;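 active = activation at 10 µM reaching about 35% in either raw or pattern-adjusted values, limit read from the data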
HDAC3 inh – human HDAC3 inhibition. recombinant HDAC3, fluorogenic peptide/trypsin coupled, fluorescence. inhibition, % at 8.3 µM. 320,000 tested, 0.15% active. AID 2718; in the data active = inhibition above about 26%, passing the limit was not always enough; inconclusive = no clear call, values can overlap the other calls
Target sequence (O15379 whole entry, looked up): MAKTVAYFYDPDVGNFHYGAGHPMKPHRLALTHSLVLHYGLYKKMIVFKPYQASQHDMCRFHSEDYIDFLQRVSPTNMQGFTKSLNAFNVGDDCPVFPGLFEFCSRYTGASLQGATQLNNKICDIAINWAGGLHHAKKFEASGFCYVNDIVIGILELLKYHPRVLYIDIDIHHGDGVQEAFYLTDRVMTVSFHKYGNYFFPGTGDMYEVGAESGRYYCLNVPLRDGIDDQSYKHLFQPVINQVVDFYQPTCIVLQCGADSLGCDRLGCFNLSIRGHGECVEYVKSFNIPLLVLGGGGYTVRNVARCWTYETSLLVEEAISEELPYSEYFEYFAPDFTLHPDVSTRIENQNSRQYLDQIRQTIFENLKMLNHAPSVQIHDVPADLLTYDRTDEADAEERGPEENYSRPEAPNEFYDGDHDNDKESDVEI
NPR1 activator – GC-A (human) enzyme activation; activation, % at 10 µM; P16066; AID 1671463; 370,000 tested, 0.14% active; HEK293 GC-A cells, cGMP TR-FRET, EC30 ANP; 0% at EC30 ANP, 100% saturating ANP; in the data active = activation above about 40%
ALR inh – blocks human ALR sulfhydryl oxidase activity; P55789; purified ALR, DTT oxidation, H2O2 HRP-luminol luminescence; inhibition, % (test concentration not listed); 290,000 tested, 3.8% active;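 active = mean replicate inhibition above about 79%, with every replicate also reaching it, limit read from the data; inconclusive = only one of the two criteria met; inactive = mean below limit and not every replicate reaching it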
Target sequence (P55789 whole entry, looked up): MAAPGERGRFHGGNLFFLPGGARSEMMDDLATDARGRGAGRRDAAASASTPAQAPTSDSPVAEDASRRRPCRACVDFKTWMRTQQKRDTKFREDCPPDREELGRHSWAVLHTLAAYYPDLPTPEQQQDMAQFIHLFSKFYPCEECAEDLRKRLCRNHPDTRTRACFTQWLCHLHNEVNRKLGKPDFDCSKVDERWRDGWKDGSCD
Numbers without * were called inactive; ? = inconclusive; . = no result given. The entries come from a sample that favours hits as a whole.

SMILES	GC-B act	HDAC3 inh	NPR1 activator	ALR inh
COc1cc([C@H]2Oc3cc([C@H]4Oc5cc(O)cc(O)c5C(=O)[C@@H]4O)ccc3O[C@@H]2CO)ccc1O	0.9	1.4	5.1	98.6*
Cc1onc(-c2c(F)cccc2Cl)c1C(=O)Nc1cccc(S(=O)(=O)N2CCOCC2)c1	5.4	-0.5	-1.2	-0.6
O=C(CSc1nnc(CNC(=O)c2ccccc2F)o1)Nc1ccc2c(c1)OCO2	4.1	-2.1	-2.3	98.9*
COc1ccc(-c2nc(CS(=O)(=O)CC(=O)NCCc3cc(OC)ccc3OC)c(C)o2)cc1	-7.6	-10.1	-8.0	98.6*
COc1cc(C=C2C(=O)c3ccccc3C2=O)cc(OC)c1OC	13.8	3.8	24.8	97.4*
CCc1c(O)nc(SCC(=O)Nc2ccc(Br)cc2)n(-c2ccc(C)cc2)c1=O	-0.6	3.3	0.4	96.0*
O=C1OCCC1Sc1nnc(-c2ccc3c(c2)OCO3)o1 (centres undefined)	-7.1	0.6	28.3	-5.0
CCSc1nnc(CNC(=O)C23CC4CC(CC(C4)C2)C3)n1C1CCCCC1	3.7	-2.0	-0.8	-6.6
COc1ccc(COc2cc(-c3cccc(OC)c3)nc3ccc(NC(=O)c4ccc(OC)cc4)cc23)cc1	32.8	7.9	30.6	-21.3
CC1CN(C(=O)Nc2ccc3snnc3c2)c2ccccc21 (centres undefined)	-9.8	5.2	-2.6	94.0*
CCOC(=O)c1cccc(NC(=O)CS(=O)(=O)Cc2nc(-c3cccc(OC)c3)oc2C)c1	37.0*	4.7	25.5	-6.1
CCN1C(=O)c2ccc(C(=O)Nc3ccc(O)cc3C)cc2C1=O	2.2	1.4	0.7	99.0*
Cc1ccc(-n2c(N)c(C(=O)N3CCCCC3)sc2=S)cc1	-0.7	6.7	2.3	7.5
Cn1c(N)c(C(=O)Nc2c(Cl)cccc2Cl)sc1=S	-3.9	.	-2.2	98.6*
CCCNC(=O)C[C@H]1CC[C@H]2[C@@H](COc3ccc(NC(=O)Nc4ccccc4)cc3C(=O)N2C)O1	-10.6	.	2.4	.
Cc1cccc(-n2c(O)c(C=Nc3cc(O)ccc3C)c3ccccc3c2=O)n1	-4.4	-0.9	-3.0	.
CC(C)(C)c1ccc(-n2nc(C#N)c(Cl)cc2=O)cc1	74.5*	.	68.6*	.
Clc1ccccc1N/N=C/c1ccc2c(c1)OCO2	-2.7	5.5	3.0	99.0*
Cc1cccc(C)c1OCC(=O)Nc1ccc(N2CCOCC2)cc1	1.9	3.0	-1.9	-2.1
CC1=C(C(=O)N2CCOCC2)CC(CC(=O)NC2CCCCC2)C(=O)N1Cc1ccccc1 (centres undefined)	1.0	.	-0.2	.
CCCN(CC(=O)Nc1ccccc1C)C(=O)c1ccc(S(=O)(=O)N2CCCCCC2)cc1	3.0	2.7	-1.1	-2.2
Cc1cccc(NC(=O)CC(C)(C)C)c1	-0.7	-2.2	0.1	-0.1
N#Cc1c2c(c(Nc3ccc(F)cc3)n3c1nc1ccccc13)CCCC2	12.1	.	44.0*	.
COc1cccc(CNC(=O)[C@H]2CCCN2C(=O)[C@H]2CCCN2C(=O)c2ccccc2)c1	6.3	.	5.0	.
CCN(CC)CCNC(=O)c1ccc(NC(=O)c2ccc(-n3cncn3)c([N+](=O)[O-])c2)cc1	-2.2	.	-0.4	.
SMILES	GC-B act	HDAC3 inh	NPR1 activator	ALR inh
COc1ccc(N2C(=O)CC(NNc3ncc(Cl)cc3Cl)C2=O)cc1 (centres undefined)	-3.5	-1.6	2.1	83.8*
COc1ccc(N2CCC(CNC(=O)Nc3ccc(OC)cc3OC)C2)cc1 (centres undefined)	0.9	10.9	-0.1	85.1*
OC1CCN(Cc2cccc(Oc3ccccc3)c2)CC1	-0.9	1.7	5.7	97.8*
C[C@H](CO)N1C[C@H](C)[C@@H](CN(C)C(=O)Nc2cccc(F)c2)OCc2cn(nn2)CCCC1=O	1.9	.	0.1	.
CCN(CC)CCCN1C(=O)C2C(C(=O)Nc3ccc(C(C)C)cc3)C3C=CC2(O3)C1C(=O)NC1CCCCC1 (centres undefined)	3.7	-1.1	7.7	3.2
CCN1CCN(Cc2ccc(NC(=O)Nc3ccc(SC)cc3)cc2)CC1	-2.7	3.7	-2.0	96.1*
COc1cc2c(cc1OC)CN(CCC(=O)c1ccc(Br)cc1)CC2	-10.6	-0.3	42.1*	24.4
S=c1[nH]ncn1/N=C/c1cccs1	1.7	.	0.7	97.0*
COc1ccc(CN(C)C(=O)C2CCN(S(=O)(=O)c3cccs3)CC2)cc1F	3.3	-9.2	-0.6	.
CC(=O)N1Cc2cc(N)ccc2Oc2ccccc21	4.3	-0.2	-2.6	88.7*
C=CC[C@@H](CC(=O)N[C@H](CO)Cc1ccccc1)C(=O)N[C@H](COC(=O)[C@@H](CC=C)CC(=O)OC(C)(C)C)Cc1c[nH]c2ccccc12	-5.5	10.8	-7.8	5.1
CCCCOP(=O)(c1ccc(N(C)C)cc1)C(O)c1ccc(C(C)C)cc1 (centres undefined)	1.2	7.2	-6.2	6.0
CCC1C(=O)N=C(SCC(=O)Nc2ccc(S(N)(=O)=O)cc2)NC1=O (centres undefined)	0.1	1.5	-0.5	99.5*
CCOc1cc(/C=C2\SC(=S)N(NS(=O)(=O)c3ccc(C)cc3)C2=O)ccc1O	-20.5	3.2	-17.4	98.8*
CCOC(=O)c1sc(=S)n(Cc2ccccc2)c1N	-2.1	7.4	13.4	10.2
O=C1CC[C@@H]2C[C@@]3(C[C@@H]4CCN1[C@H]24)Nc1cc([N+](=O)[O-])ccc1NC3=NCc1ccccc1	-1.4	.	-2.7	.
O=C(Nc1cc(C(F)(F)F)cc(C(F)(F)F)c1)[C@H]1O[C@@H](n2ccc(=O)[nH]c2=O)[C@H](O)[C@@H]1O	-1.7	.	0.5	.
CCCNC(=O)c1[nH]c(C)c(C(C)=O)c1C	4.8	-0.8	5.7	-12.0
CCN(CC)c1ccc(NC(=O)C2=CC=CN3CCS(=O)(=O)N=C23)cc1	-2.8	2.1	-2.5	99.2*
CCOC(=O)C1=C(COC(=O)/C=C/c2cc(OC)c(OC)c(OC)c2)NC(=O)NC1C (centres undefined)	9.0	-1.9	9.2	11.3
Cn1c(CO)cnc1SCC(=O)c1ccc(Cl)cc1	0.4	11.6	4.6	99.4*
CCN1CCN(c2cc(C)c3cc(NC(=O)CCC(=O)N4CCN(c5ccccc5OC)CC4)ccc3n2)CC1	-2.6	-7.8	-3.7	47.7
Cc1cn(CCOc2ccc(Cl)cc2)c(=O)[nH]c1=O	-6.4	6.5	-4.1	-3.4
COc1ccc(-n2cc(-c3ccccc3)[nH]c2=S)cc1	-0.2	-3.8	1.1	85.1*
CCOC(=O)N1CCC(NC(=O)CS(=O)(=O)Cc2nc(-c3cccc(Cl)c3)oc2C)CC1	0.2	-7.1	-1.3	51.9
SMILES	GC-B act	HDAC3 inh	NPR1 activator	ALR inh
C=CC[n+]1ccn(-c2nc3ccccc3nc2[N-]S(=O)(=O)c2cccs2)c1	9.3	-11.2	10.9	94.7*
COC(=O)[C@]12C[C@H](CC(=O)N3CCCCC3)C(=O)N(CCC3=CCCCC3)C1=C[C@H](COCc1ccccc1)O[C@@H]2C	4.5	.	-0.2	.
COc1ccccc1S(=O)(=O)Cc1ccc(C(=O)N2CCN(c3ccccn3)CC2)o1	.	-2.8	.	-16.8
CSCCCNC(=S)Nc1ccc(N2CCOCC2)cc1	1.9	-9.6	2.3	95.0*
Cc1cc(C)cc(Nc2ccc(C(=O)O)cc2N)c1	-4.7	-22.5	-6.1	.
Cc1ccc(NC(=O)CSc2nc(O)c(Cc3ccccc3)c(=O)n2-c2ccccc2)cc1	0.5	-6.7	-0.6	98.8*
Nc1nc2c(ncn2[C@@H]2O[C@H](C(=O)N[C@H](Cc3ccccc3)C(=O)NCc3ccc4c(c3)OCO4)[C@@H](O)[C@H]2O)c(=O)[nH]1	37.5*	.	31.5	.
O=C(O)CCCN=CC1=C(O)CNC1=O	6.3	2.0	2.7	1.4
